Experimental data as given in PubChem BioAssay AID1839 (Johns Hopkins Ion Channel Center, 2009).
In all, about 2,400 compounds went through this assay and about 220 (9.2%) were called active. For the sample, actives were picked, then their nearest neighbours and some compounds at random. Unmarked numbers belong to inactive results.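 The calls were made as follows: active = signal change above the mean of dofetilide-free buffer controls plus 3 SD, so a positive margin; inactive = the rest.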

Test: thallium signal changes without hERG – cell-based, CHO-K1 parental line, FluxOR thallium flux, counter-screen for hERG block protection project, confirmation (AID 1839);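 also: compounds applied alone with no dofetilide to cells lacking hERG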
Details: CHO-K1 parental cells, FluxOR thallium flux fluorescence; at 10 µM

Compared with COc1ccc(CCNS(=O)(=O)c2csc(C(N)=O)c2)cc1OC, CCNC(=S)Nc1scc(-c2ccccc2)c1C(=O)OCC is higher in signal change vs control minus 3*SD hit threshold (margin above threshold, higher = more increase): -34.6% for the first, -20.8% for the second.

Going from O=c1oc2ccccc2c(Cl)c1CN1CCCCC1 to O=C(c1c(O)c2ccccc2oc1=O)C1CCCCC1, the signal change vs control minus 3*SD hit threshold (margin above threshold, higher = more increase) rises from -42.9% to -22%.

First: NC(=O)C1CCN(C(=O)CCC(=O)c2ccc(F)cc2)CC1
Second: COc1ccc(C(=O)NC(=S)N2CCC(C)CC2)cc1Br
The signal change vs control minus 3*SD hit threshold (margin above threshold, higher = more increase) of the first is lower: -28.7% for the first, -12.4% for the second.

First: CCOC(=O)NC(=S)Nc1ccc(C(C)(C)C)cc1Br
Second: COC(=O)C1CCCN1C(=O)COc1ccc(Cl)cc1Br (configuration not stated)
The signal change vs control minus 3*SD hit threshold (margin above threshold, higher = more increase) of the first is higher: -0.4% for the first, -25.2% for the second.

Going from CC(=O)c1c(C)c2c(n1CCN(C)C)CCCC2 to CN(C(=S)NC(=O)c1ccccc1)C1CCCCC1, the signal change vs control minus 3*SD hit threshold (margin above threshold, higher = more increase) falls from -15.9% to -23.6%.

First: CSc1nc2c(c(=O)[nH]1)C(c1ccc(Cl)cc1)CC(=O)N2 (configuration not stated)
Second: O=C(CCn1c(=S)[nH]c2cc3c(cc2c1=O)OCO3)NCc1ccc(Cl)cc1
The signal change vs control minus 3*SD hit threshold (margin above threshold, higher = more increase) of the first is lower: -31.6% for the first, -22.3% for the second.

First: CCCCCn1c(=S)[nH]c2ncccc2c1=O
Second: CC(C)CCn1c(=S)[nH]c2ncccc2c1=O
The signal change vs control minus 3*SD hit threshold (margin above threshold, higher = more increase) of the first is higher: -0.3% for the first, -18.3% for the second.

Compared with COc1ccccc1Cn1c(=S)[nH]c2ccc(Br)cc2c1=O, Cc1ccc(Cn2c(=S)[nH]c3ccccc3c2=O)cc1 is higher in signal change vs control minus 3*SD hit threshold (margin above threshold, higher = more increase): -15.7% for the first, -14.9% for the second.

Going from CC(C)COn1c(=S)[nH]c2ccccc2c1=O to CCCCn1c(=S)[nH]c2ccccc2c1=O, the signal change vs control minus 3*SD hit threshold (margin above threshold, higher = more increase) falls from -10.2% to -18.2%.

Compared with O=[N+]([O-])c1ccc(Nc2ccc(Cl)cc2)nc1, NS(=O)(=O)c1ccc(NC(=S)NCc2cccs2)cc1 is lower in signal change vs control minus 3*SD hit threshold (margin above threshold, higher = more increase): -22% for the first, -30.2% for the second.

Compared with COc1cccc(/C=N/n2c(SC)nnc2-c2ccccc2)c1O, COc1ccc(/C=N/NC(=O)c2ccncc2)cc1CN1CCCc2ccccc21 is lower in signal change vs control minus 3*SD hit threshold (margin above threshold, higher = more increase): -24.3% for the first, -40.9% for the second.

First: Cc1cc(=O)[nH]c(=S)n1-c1ccccc1
Second: COc1ccc(N2C(=O)/C(=C/c3cccs3)NC2=S)cc1
The signal change vs control minus 3*SD hit threshold (margin above threshold, higher = more increase) of the first is lower: -38.5% for the first, -29.8% for the second.

Compared with Cc1nn(-c2cccc(C(F)(F)F)c2)c(Cl)c1/C=N/Nc1cccc(C(=O)O)c1, O=C(O)c1ccc(S(=O)(=O)/N=C2\C=C(Nc3ccccc3F)C(=O)c3ccccc32)cc1 is higher in signal change vs control minus 3*SD hit threshold (margin above threshold, higher = more increase): -28.4% for the first, -14.9% for the second.

Compared with CCNC(=O)C/C(C)=N/NC(=O)C(=O)Nc1ccc(CC)cc1, CCC(=O)NC(=S)NNC(=O)c1ccccc1[N+](=O)[O-] is lower in signal change vs control minus 3*SD hit threshold (margin above threshold, higher = more increase): -7.4% for the first, -28% for the second.

Compared with CC1CN(S(=O)(=O)c2ccc(-c3nc4ccccc4s3)cc2)CC(C)O1 (configuration not stated), COc1ccc(OCC(=O)Nc2c3c(nn2-c2ccc(OC)cc2)CS(=O)(=O)C3)cc1 is lower in signal change vs control minus 3*SD hit threshold (margin above threshold, higher = more increase): -8.4% for the first, -14.9% for the second.

First: CCSc1nnc(NC(=O)Cn2cnc3c2c(=O)n(C)c(=O)n3C)s1
Second: CCc1cc2cc(C)cc(C)c2[nH]c1=S
The signal change vs control minus 3*SD hit threshold (margin above threshold, higher = more increase) of the first is lower: -29.2% for the first, -11.2% for the second.

Compared with CC(C)CN1C(=O)/C(=C/c2ccco2)NC1=S, CCCN1C(=O)/C(=C/c2ccc3c(c2)OCO3)NC1=S is higher in signal change vs control minus 3*SD hit threshold (margin above threshold, higher = more increase): -30.9% for the first, -21.2% for the second.

First: Oc1c(Br)cc(Cl)cc1C=Nc1ccccc1Br
Second: O=C(Nc1cccnc1)c1cc(-c2cccs2)on1
The signal change vs control minus 3*SD hit threshold (margin above threshold, higher = more increase) of the first is higher: -1.8% for the first, -26.5% for the second.

Going from O=C(c1ccc(CS(=O)c2cccc(Cl)c2)o1)N1CCCCCC1 (configuration not stated) to CN(C(=S)NC(=O)c1ccccc1Br)C1CCCCC1, the signal change vs control minus 3*SD hit threshold (margin above threshold, higher = more increase) rises from -32.8% to -13.4%.

First: O=C(NC(=S)N(Cc1ccccc1)Cc1ccccc1)c1ccccc1F
Second: N#CCCN(Cc1ccccc1)C(=S)NC(=O)c1ccccc1
The signal change vs control minus 3*SD hit threshold (margin above threshold, higher = more increase) of the first is higher: -6.4% for the first, -30.7% for the second.

For CN(Cc1ccccc1)C(=S)NC(=O)c1cccs1, the signal change vs control minus 3*SD hit threshold (margin above threshold, higher = more increase) was -20.6%.

With Cc1sc2nc(CN3CCOCC3)[nH]c(=S)c2c1C the signal change vs control minus 3*SD hit threshold (margin above threshold, higher = more increase) was 21.4% (active).
With O=c1c2ccc(Cl)cc2[nH]c(=S)n1CCC1=CCCCC1 the signal change vs control minus 3*SD hit threshold (margin above threshold, higher = more increase) was 4.8% (active).
With O=c1c2ccccc2[nH]c(=S)n1CCC1=CCCCC1 the signal change vs control minus 3*SD hit threshold (margin above threshold, higher = more increase) was 3% (active).
For O=c1c2ccccc2[nH]c(=S)n1CCc1ccccc1, the signal change vs control minus 3*SD hit threshold (margin above threshold, higher = more increase) was 5.9% (active).
With O=c1c2cccnc2[nH]c(=S)n1CCC1=CCCCC1 the signal change vs control minus 3*SD hit threshold (margin above threshold, higher = more increase) was 14.4% (active).
For CCCN1C(=O)/C(=C/c2ccc(C)s2)NC1=S, the signal change vs control minus 3*SD hit threshold (margin above threshold, higher = more increase) was 33.6% (active).
With CCN1C(=O)/C(=C/c2ccc(C)s2)NC1=S the signal change vs control minus 3*SD hit threshold (margin above threshold, higher = more increase) was 1.1% (active).
In the case of CC(C)CN1C(=O)/C(=C/c2cccs2)NC1=S, the signal change vs control minus 3*SD hit threshold (margin above threshold, higher = more increase) is reported as 32% (active).
With CCCN(Cc1ccccc1)C(=S)NC(=O)c1ccccc1[N+](=O)[O-] the signal change vs control minus 3*SD hit threshold (margin above threshold, higher = more increase) was 24.3% (active).
For CCN(Cc1ccccc1)C(=S)NC(=O)c1ccccc1Br, the signal change vs control minus 3*SD hit threshold (margin above threshold, higher = more increase) was 27% (active).
In the case of CCN(C(=S)NC(=O)c1ccccc1Br)C1CCCCC1, the signal change vs control minus 3*SD hit threshold (margin above threshold, higher = more increase) is reported as 16.2% (active).
